Compounds with a hit are over-represented: about 27% of the library has one in this group of screens.
CYP2C19 inh: blocks human cytochrome P450 2C19 | CYP2C19 Supersomes, luciferin-H EGE luminescence, 30 min | inhibition, % at 5 µM | P33261 | 96,000 tested, 21% active;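 active = CYP2C19 inhibition above a set limit at 5 µM in the primary screen, cut at about 50% in these data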;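 also: plate controls were negative control wells for no effect and 2.5 mM tranylcypromine positive control for full effect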
Target sequence (P33261 whole entry, looked up): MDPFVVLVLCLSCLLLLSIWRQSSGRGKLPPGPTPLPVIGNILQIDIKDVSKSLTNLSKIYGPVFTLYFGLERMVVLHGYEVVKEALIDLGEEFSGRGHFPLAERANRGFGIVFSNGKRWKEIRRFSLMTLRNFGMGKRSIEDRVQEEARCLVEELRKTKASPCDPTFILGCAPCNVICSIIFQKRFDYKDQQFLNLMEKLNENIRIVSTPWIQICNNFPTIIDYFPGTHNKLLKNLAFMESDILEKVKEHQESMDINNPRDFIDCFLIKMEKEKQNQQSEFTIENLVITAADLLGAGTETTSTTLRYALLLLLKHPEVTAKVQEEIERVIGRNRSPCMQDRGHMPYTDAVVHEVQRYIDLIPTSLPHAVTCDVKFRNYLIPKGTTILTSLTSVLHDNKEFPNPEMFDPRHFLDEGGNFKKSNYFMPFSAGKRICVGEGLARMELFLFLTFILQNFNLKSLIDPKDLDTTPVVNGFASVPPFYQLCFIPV
CYP2C19 activ: cytochrome P450 2C19 (human) activation; P33261; recombinant CYP2C19, luciferin-H EGE luminescence; hits give high values; 0 = fully inhibited enzyme, 1 = untreated enzyme; activation factor at 5 µM; 96,000 tested, under 10 active; AID 1025;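 active = activation factor of at least 2 at 5 µM in the primary screen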;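 also: 0 = wells with 2.5 mM tranylcypromine and 1 = vehicle-only wells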
sEH inh: inhibitors of human soluble epoxide hydrolase; recombinant human sEH enzymatic activity assay; P34913; inhibition, % at 2 µM; 91,000 tested, 0.34% active; in the data active = inhibition above about 80%
CYP2C9 inh: inhibitors of human CYP2C9. CYP2C9 Supersomes, luciferin-H conversion, luminescence. inhibition, % at 5 µM. P11712. 96,000 tested, 20% active;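 active = blocking of liver enzyme CYP2C9 beyond about 50% at 5 µM, limit read from the data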
CYP2C9 act: CYP2C9 (human) activation; P11712; recombinant CYP2C9, luciferin-H conversion, luminescence; hits give high values; factor 1 = untreated enzyme, 0 = blocked; activation factor at 5 µM; 96,000 tested, 1.4% active;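 active = activation factor of 2 or more for CYP2C9 at a 5 µM dose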;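 also: 0 = sulfaphenazole-blocked wells and 1 = vehicle-only wells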
sEH activator: increases human soluble epoxide hydrolase activity; purified human sEH enzymatic activity, activator screen; activation, % at 2 µM; 91,000 tested, 0.04% active; AID 717; P34913; in the data active = activation above about 37%
* marks the source's active call; other numbers are inactive results; x = no result given.

SMILES	CYP2C19 inh	CYP2C19 activ	sEH inh	CYP2C9 inh	CYP2C9 act	sEH activator
COc1ccccc1NC(=O)c1ccc(COc2ccccc2OC)o1	58.5*	0.4	-1.4	-184.7	2.8*	1.8
CCC(C)c1ccc(Nc2ncccc2C#N)cc1 (configuration not stated)	8.0	0.9	-6.6	23.9	0.8	6.6
Cc1cc(C(=O)COC(=O)CCc2nc3ccccc3s2)c(C)n1C	14.7	0.9	-12.0	-85.7	1.9	12.6
O=C(Nc1ccc(S(=O)(=O)Nc2ncccn2)cc1)c1ccc(Br)s1	-0.3	1	-2.9	17.8	0.8	0.8
COc1ccccc1CNC(=O)c1c(N)n(CCCN2CCOCC2)c2nc3ccccc3nc12	32.3	0.7	-107.8	33.8	0.7	116.6*
CC1Cc2ccccc2N1C(=O)CSc1nnnn1C1CCCC1 (configuration not stated)	26.5	0.7	10.2	57.5*	0.4	-11.6
COC(=O)c1ccc(OCC2c3cc(OC)c(OC)cc3CCN2C(=O)C2CC2)cc1 (configuration not stated)	70.8*	0.3	-7.7	44.6	0.6	8.7
COCCNC(=O)CSc1nc2ccc(N3CCOCC3)cc2c(=O)n1Cc1ccc(OC)cc1	48.6	0.5	3.5	83.9*	0.2	-6.4
CCOC(=O)C1=C(C)N=C(SC)N(C)C1c1ccccc1 (configuration not stated)	30.8	0.7	-3.3	29.1	0.7	4.5
COc1ccc(S(=O)(=O)N2CN(Cc3ccco3)c3nc4ccccc4nc32)cc1	69.8*	0.3	-3.3	53.9*	0.5	3.6
C=CCn1c2ccccc2c2nnc(SCCCn3c(=O)[nH]c4ccccc43)nc21	74.8*	0.3	-5.4	75.6*	0.2	9.2
CC(OC(=O)C(NC(=O)c1ccco1)C(C)C)C(=O)Nc1ncc(Cl)cc1Cl (configuration not stated)	32.1	0.7	-0.1	5.8	0.9	-0.3
COc1ccc(C(=O)NC(=S)NCCO)cc1Br	-6.6	1.1	-6.2	-2.8	1	7.0
Cc1cc(Br)c(S(=O)(=O)n2nnc3ccccc32)cc1C	42.2	0.6	6.6	27.7	0.7	-3.6
COc1cccc2c(C)nc(Nc3nc(CSc4nnc(C)s4)cc(=O)[nH]3)nc12	4.0	1	10.5	4.1	1	-9.4
CC(C)OC(=O)CSc1nnc(-c2ccncc2)n1N	86.2*	0.1	10.2	56.5*	0.4	-9.1
COc1cccc(CNC(=O)c2nnn(-c3ccc(OC(F)(F)F)cc3)c2N)c1	5.7	0.9	5.6	-36.0	1.4	-6.8
CCN(CCCNC(=O)COc1cc(=O)n(C)c2ccccc12)c1cccc(C)c1	27.2	0.7	28.2	10.6	0.9	-28.9
COc1ccccc1-c1nc(C#N)c(NCc2ccc(F)cc2)o1	76.4*	0.2	-0.9	60.4*	0.4	4.3
O=c1c(-c2ccc3c(c2)OCCO3)coc2cc(O)cc(O)c12	12.2	0.9	9.2	-140.7	2.4*	-7.8
NC(=O)NCC12CC3CC(CC(C3)C1)C2	0.8	1	-8.4	-6.2	1.1	6.8
COc1ccc(N2CC(C(=O)Nc3ccccc3C(=O)NCc3ccco3)CC2=O)cc1 (configuration not stated)	65.8*	0.3	-9.4	84.2*	0.2	8.6
COc1ccc(C(=O)Nc2ccccc2C(=O)NCc2ccco2)cc1OC	20.5	0.8	x	36.5	0.6	x
CNC(=O)c1ccc(-c2ccccc2)s1	22.9	0.8	5.8	11.5	0.9	-6.2
CCOC(=O)c1cc2c(C)n(-c3ccc(C)cc3)c(C)c2ccc1=O	39.1	0.6	-5.1	58.9*	0.4	3.5
SMILES	CYP2C19 inh	CYP2C19 activ	sEH inh	CYP2C9 inh	CYP2C9 act	sEH activator
O=C(CNC(=O)Cn1ccc2ccccc2c1=O)NCCCN1CCCCCC1	-16.6	1.2	x	-16.8	1.2	x
CCOC(=O)CSc1nc(N)c(C(=O)Nc2ccc(N(C)C)cc2)s1	65.4*	0.3	x	47.1	0.5	x
C=CCNc1nc(SCC=C)nc2ccsc12	41.4	0.6	12.1	-81.5	1.8	-11.6
CCOC(=O)Cc1csc(NC(=O)c2cccs2)n1	88.3*	0.1	x	76.9*	0.2	x
Cc1ccccc1C1CC(=O)NC2=C1C(=O)CCC2 (configuration not stated)	-2.3	1	8.3	18.5	0.8	-8.8
O=S(=O)(c1cccs1)N1CCc2ccccc21	50.6*	0.5	-13.6	-130.7	2.3*	14.9
CC(C)Sc1oc(-c2ccco2)nc1S(=O)(=O)c1ccccc1	x	x	7.7	x	x	-7.4
Cc1cccc(N(CC(=O)NCCSCc2ccco2)S(=O)(=O)c2ccccc2)c1	67.8*	0.3	-5.8	70.9*	0.3	3.7
Cc1ccc(OC(=O)Cn2c(C(F)(F)F)nc3ccccc32)cc1	11.7	0.9	-25.3	16.1	0.8	22.2
CCCCCNC(=O)CCc1ccccc1	x	x	-4.6	x	x	4.5
COc1cnc(SCC(=O)O)[nH]c1=O	-7.7	1.1	7.7	-5.8	1.1	-6.8
O=C(COC(=O)c1ccc(S(=O)(=O)NCc2ccco2)cc1)NC1CCCCC1	3.2	1	68.2	31.4	0.7	-68.8
COn1c(SCC(N)=O)nc2ccccc2c1=O	16.3	0.8	x	13.3	0.9	x
CCOC(=O)C1(C)NC(c2ccc(N(C)C)cc2)C2C(=O)N(c3ccc(OC)cc3)C(=O)C21 (configuration not stated)	57.3*	0.4	0.0	21.6	0.8	-0.5
O=C(OC(C(=O)NCC1CCCO1)c1ccc(F)cc1)c1ccco1 (configuration not stated)	5.9	0.9	0.6	-0.5	1	0.6
O=C(Nc1ccc(N2CCN(C(=O)c3ccccc3)CC2)c(Cl)c1)c1ccc(Br)o1	37.1	0.6	66.1	50.6*	0.5	-65.6
CCCCS/C(N)=N/N=C/c1ccccc1O	87.7*	0.1	0.4	82.4*	0.2	0.5
O=C(CCC1CCCCC1)NNC(=O)NC12CC3CC(CC(C3)C1)C2	95.2*	0	83.8*	15.7	0.8	-83.6
Cc1oc(-c2ccc(Cl)cc2)nc1CS(=O)CC(=O)NCc1cccs1 (configuration not stated)	10.7	0.9	0.2	39.5	0.6	0.4
Cc1nn(-c2ccccc2)c2sc(C(=O)NC3CCCCC3)cc12	22.8	0.8	-9.2	70.3*	0.3	7.5
O=C(NC(NCC1CCCO1)C(Cl)(Cl)Cl)c1cccc2ccccc12 (configuration not stated)	8.4	0.9	-27.7	30.4	0.7	31.9
Cc1ccc2c(c1)nnn2C1CCN(CC(=O)Nc2ccccc2N2CCOCC2)CC1	71.2*	0.3	-12.1	74.7*	0.3	11.7
COc1ccc(OC)c(NC(=O)Nc2cccc3ccccc23)c1	5.7	0.9	5.0	38.7	0.6	-5.4
O=C(CCN1CCN(c2ccc(F)cc2)CC1)Nc1ccccc1F	66.3*	0.3	-6.7	60.3*	0.4	3.1
Cc1cc(C)nc(SCNC(=O)c2ccc(Cl)cc2)n1	90.6*	0.1	11.5	-63.2	1.6	-13.8
c1ccc(N2CCN(c3nnnn3-c3ccccc3)CC2)cc1	99.8*	0	x	93.2*	0.1	x
